Data reported in the antibiotic and cytotoxicity screens of Wong et al. (2023).
Out of some 39,000 compounds screened, about 1,500 (3.8%) were called active. What follows is part of a selection rich in actives, with near analogues and random picks from the rest.

These compounds were tested on HSkMC (human skeletal muscle cells) (assay: cytotoxicity call (relative viability < 0.9)). Conditions: 10 µM.

| Compound | cytotoxicity call |
| --- | --- |
| C[C@@H]1CCCCO[C@H](CN(C)C(=O)NC2CCCCC2)[C@@H](C)CN([C@@H](C)CO)C(=O)c2cc(NC(=O)C3CCCCC3)ccc2O1 | inactive |
| C[C@H](NC(=O)[C@@H]1N[C@@H]2c3ccc(-c4ccc(C(=O)N(C)C)cc4)c(=O)n3C[C@@H]2[C@H]1CO)c1ccccc1 | inactive |
| O=C(C[C@H]1C[C@@H]2c3cc(NC(=O)c4cccnc4)ccc3O[C@@H]2[C@H](CO)O1)NCc1cc(F)ccc1F | inactive |
| C[C@@H]1CN([C@@H](C)CO)C(=O)c2cc(NS(=O)(=O)c3ccc(F)cc3)ccc2O[C@@H](C)CCCCO[C@H]1CN(C)C(=O)Nc1cccc2ccccc12 | inactive |
| C[C@@H]1CN([C@H](C)CO)C(=O)c2cc(NC(=O)Nc3ccc(F)cc3)ccc2O[C@H]1CN(C)Cc1ccc(-c2ccccc2)cc1 | active |
| CCNC(=O)C[C@H]1C=C[C@@H](NC(=O)C2CC2)[C@H](CO)O1 | inactive |
| C[C@H]1CN([C@@H](C)CO)C(=O)Cc2cc(NC(=O)Nc3ccc4c(c3)OCO4)ccc2O[C@@H]1CN(C)Cc1ccc(Cl)c(Cl)c1 | inactive |
| C[C@@H]1CN([C@@H](C)CO)C(=O)c2cccc(NC(=O)c3ccc(-c4nccs4)cc3)c2O[C@@H]1CN(C)Cc1ccc(C(=O)O)cc1 | inactive |
| C[C@@H]1CCCCO[C@H](CN(C)CC2CCCCC2)[C@@H](C)CN([C@@H](C)CO)C(=O)c2cc(NS(=O)(=O)c3cccs3)ccc2O1 | inactive |
| COCC#Cc1cnc2c(c1)C(=O)N([C@@H](C)CO)C[C@@H](C)[C@H](CN(C)C(=O)c1cnccn1)O2 | inactive |
| COc1ccc(CN(C)C[C@@H]2OCCCC[C@@H](C)Oc3ccc(NC(=O)c4ccccc4)cc3C(=O)N([C@H](C)CO)C[C@@H]2C)cc1 | inactive |
| O=C(C[C@H]1CC[C@H]2[C@@H](COC[C@@H](O)CN2S(=O)(=O)c2cccc(Cl)c2)O1)NCCCN1CCOCC1 | inactive |
| C[C@@H]1CN([C@@H](C)CO)C(=O)c2cccc(NC(=O)Nc3ccccc3)c2O[C@@H]1CN(C)Cc1ccc(-c2ccccc2)cc1 | active |
| COc1ccccc1C#Cc1ccc2c(c1)O[C@@H](CN(C)Cc1cccnc1)[C@@H](C)CN([C@H](C)CO)S2(=O)=O | inactive |
| C[C@H]1CCCCO[C@H](CN(C)CC2CC2)[C@@H](C)CN([C@@H](C)CO)C(=O)c2cc(NC(=O)c3ccccc3)ccc2O1 | inactive |
| CC(C)(N)CO.Cn1c(=O)c2[nH]c(Br)nc2n(C)c1=O | inactive |
| COc1ccc(S(=O)(=O)Nc2ccc3c(c2)C(=O)N([C@@H](C)CO)C[C@@H](C)[C@H](CN(C)Cc2ccc(Cl)c(Cl)c2)OCCCC[C@@H](C)O3)cc1 | active |
| CCC1OC(=O)C(C)C(=O)C(C)C(OC2OC(C)CC(N(C)C)C2O)C(C)(OC)CC(C)C(=O)C(C)C2N(CCCCn3cnc(-c4cccnc4)c3)C(=O)OC12C (configuration not stated) | inactive |
| COC(=O)Cn1c(=N)n(C)c2ccccc21 | inactive |
| CC(C)NC(=O)N(C)C[C@@H]1Oc2ccc(NS(=O)(=O)c3ccccc3)cc2CC(=O)N([C@@H](C)CO)C[C@@H]1C | inactive |
| COc1ccc([Si](C)(C)[C@@H]2[C@@H](CCn3cc([C@H](O)c4ccccc4)nn3)O[C@]3(C(=O)N(C)c4c(Br)cc(C)cc43)[C@H]2C)cc1 | active |
| C[C@@H]1CN([C@@H](C)CO)C(=O)Cc2cc(NC(=O)Nc3ccc(C(F)(F)F)cc3)ccc2O[C@H]1CN(C)Cc1ccccc1 | inactive |
| C[C@@H]1CN([C@@H](C)CO)C(=O)c2cc(NC(=O)Cc3ccccc3)ccc2O[C@@H](C)CCCCO[C@@H]1CN(C)C(=O)Nc1ccccc1 | inactive |
| C[C@@H]1CN([C@H](C)CO)C(=O)Cc2cc(NC(=O)Nc3ccc(C(F)(F)F)cc3)ccc2O[C@@H]1CN(C)C(=O)NC1CCCCC1 | active |

| Compound | cytotoxicity call |
| --- | --- |
| C[C@H](CO)N1C[C@H](C)[C@H](CN(C)Cc2ccc(Cl)c(Cl)c2)Oc2ccc(NC(=O)Nc3ccccc3)cc2CC1=O | active |
| C[C@@H]1CCCCO[C@H](CN(C)Cc2ccccc2)[C@@H](C)CN([C@@H](C)CO)C(=O)c2cc(NC(=O)Cc3ccccc3)ccc2O1 | inactive |
| COC(=O)[C@@H](N)c1cccc(OC)c1 | inactive |
| C[C@@H]1CCCCO[C@@H](CN(C)C(=O)Nc2ccc(C(F)(F)F)cc2)[C@@H](C)CN([C@H](C)CO)C(=O)c2cc(NC(=O)Nc3cccc4ccccc34)ccc2O1 | inactive |
| CN1CCC(Nc2nc(Nc3ccc(Oc4ccccc4)cc3)c3c(O)ncc(Br)c3n2)CC1 | active |
| O=C(C[C@H]1CC[C@H]2[C@@H](COC[C@@H](O)CN2Cc2cc(F)ccc2F)O1)N[C@H]1CCN(Cc2ccccc2)C1 | inactive |
| O=C(C[C@@H]1CC[C@@H]2[C@H](COC[C@@H](O)CN2S(=O)(=O)c2ccccc2)O1)N[C@@H]1CCN(Cc2ccccc2)C1 | inactive |
| C[C@H](CCC(=O)NCC(=O)NCCS(=O)(=O)O)[C@H]1CC[C@H]2[C@@H]3[C@H](O)C[C@@H]4C[C@H](O)CC[C@]4(C)[C@H]3C[C@H](O)[C@]12C | inactive |
| C[C@H]1CCCCO[C@H](CN(C)CC2CC2)[C@@H](C)CN([C@@H](C)CO)C(=O)c2cc(NC(=O)Nc3ccc(C(F)(F)F)cc3)ccc2O1 | inactive |
| C[C@H](CO)N1C[C@H](C)[C@@H](CN(C)C(=O)Nc2ccc3c(c2)OCO3)Oc2ccc(NC(=O)Cn3cnnn3)cc2CC1=O | inactive |
| Cc1ccc(S(=O)(=O)Nc2ccc3c(c2)CC(=O)N([C@@H](C)CO)C[C@H](C)[C@H](CN(C)CC2CC2)O3)cc1 | inactive |
| C[C@@H]1CCCCO[C@@H](CN(C)S(=O)(=O)c2ccc(F)cc2)[C@@H](C)CN([C@@H](C)CO)C(=O)c2cc(NC(=O)Nc3ccc(F)cc3)ccc2O1 | inactive |
| CCC(=C(c1ccccc1)c1ccc(OCCN(C)C)cc1)c1ccccc1.O=C(O)CC(O)(CC(=O)O)C(=O)O | inactive |
| C[C@@H]1CCCCO[C@@H](CN(C)Cc2ccc(Cl)c(Cl)c2)[C@H](C)CN([C@H](C)CO)C(=O)c2cc(NS(=O)(=O)c3ccccc3)ccc2O1 | active |
| CCC[C@@H](O)C#Cc1cnc2c(c1)C(=O)N([C@H](C)CO)C[C@H](C)[C@H](CN(C)C(=O)Nc1ccc(F)cc1)O2 | inactive |
| C[C@@H]1CN([C@@H](C)CO)C(=O)c2cc(NC(=O)Nc3ccc(C(F)(F)F)cc3)ccc2O[C@@H]1CN(C)Cc1ccc(Oc2ccccc2)cc1 | active |
| O=C(NCCN1CCOCC1)c1cccs1 | inactive |
| C[C@H](CO)N1C[C@H](C)[C@@H](CN(C)C(=O)Nc2ccc(C(F)(F)F)cc2)Oc2ccc(NC(=O)Nc3ccc(F)cc3)cc2C1=O | inactive |
| C[C@@H](O[C@H]1OCCN(Cc2n[nH]nc2CN(C)C)[C@H]1c1ccc(F)cc1)c1cc(C(F)(F)F)cc(C(F)(F)F)c1 | inactive |
| C[C@@H]1CN([C@H](C)CO)C(=O)c2cccc(NC(=O)Nc3ccc(F)cc3)c2O[C@H]1CN(C)Cc1ccc(Cl)c(Cl)c1 | active |
| O=C(O)c1ccc[n+]([O-])c1 | inactive |
| Cc1ccc(S(=O)(=O)Nc2ccc3c(c2)CC(=O)N([C@@H](C)CO)C[C@@H](C)[C@H](CN(C)Cc2ccc(Oc4ccccc4)cc2)O3)cc1 | inactive |
| C[C@H]1CN([C@@H](C)CO)C(=O)Cc2cc(NC(=O)Nc3ccc(Cl)c(Cl)c3)ccc2O[C@H]1CN(C)S(=O)(=O)c1ccc(Oc2ccccc2)cc1 | inactive |
